# AI-2 QS modul = Vibrio harveyi AI-2 quorum sensing modulation; actives 0.4% (n = 300,000); Vibrio harveyi JMH597 AI-2 luminescence/OD600 ratio, 9 h; hits give low values; strain lacks LuxN and CqsS sensors; 0 = neutral-control median; AID 2094; activity change, % at 7.5 µM; in the data active means activity change below about -75%, passing the limit was not always enough; inconclusive means no clear call, values can overlap the other calls;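 further: luminescence divided by OD600 gain over 9 h not by final OD600 alone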
# MLLE-PAM2 inh = blocks PAM2 peptide binding to the PABP1 MLLE domain; P11940; GST-MLLE / FITC-PAM2 fluorescence polarization; AID 588489; actives 0.36% (n = 360,000); inhibition, % at 20 µM; in the data active means inhibition above about 35%, passing the limit was not always enough;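 further: plate controls were DMSO wells with GST-MLLE for no effect and wells lacking GST-MLLE protein for full effect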
# ABCB6 inh 2 = human ABCB6 transporter inhibition; Q9NP58; K562-ABCB6 porphyrin accumulation, flow cytometry, 1 h; hits give low values; fluorescence ratio to DMSO, % at 10 µM; actives 0.19% (n = 360,000); AID 602162;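 active means fluorescence ratio to DMSO below 75%, the collection mean minus 3 SD; inconclusive means too few cells collected in the well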;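 further: signal is porphyrin accumulated inside mitochondria; 100% equals median channel fluorescence of DMSO control wells; lower ratio means ABCB6 inhibition with less porphyrin fluorescence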
# Target sequence (Q9NP58 whole entry, looked up): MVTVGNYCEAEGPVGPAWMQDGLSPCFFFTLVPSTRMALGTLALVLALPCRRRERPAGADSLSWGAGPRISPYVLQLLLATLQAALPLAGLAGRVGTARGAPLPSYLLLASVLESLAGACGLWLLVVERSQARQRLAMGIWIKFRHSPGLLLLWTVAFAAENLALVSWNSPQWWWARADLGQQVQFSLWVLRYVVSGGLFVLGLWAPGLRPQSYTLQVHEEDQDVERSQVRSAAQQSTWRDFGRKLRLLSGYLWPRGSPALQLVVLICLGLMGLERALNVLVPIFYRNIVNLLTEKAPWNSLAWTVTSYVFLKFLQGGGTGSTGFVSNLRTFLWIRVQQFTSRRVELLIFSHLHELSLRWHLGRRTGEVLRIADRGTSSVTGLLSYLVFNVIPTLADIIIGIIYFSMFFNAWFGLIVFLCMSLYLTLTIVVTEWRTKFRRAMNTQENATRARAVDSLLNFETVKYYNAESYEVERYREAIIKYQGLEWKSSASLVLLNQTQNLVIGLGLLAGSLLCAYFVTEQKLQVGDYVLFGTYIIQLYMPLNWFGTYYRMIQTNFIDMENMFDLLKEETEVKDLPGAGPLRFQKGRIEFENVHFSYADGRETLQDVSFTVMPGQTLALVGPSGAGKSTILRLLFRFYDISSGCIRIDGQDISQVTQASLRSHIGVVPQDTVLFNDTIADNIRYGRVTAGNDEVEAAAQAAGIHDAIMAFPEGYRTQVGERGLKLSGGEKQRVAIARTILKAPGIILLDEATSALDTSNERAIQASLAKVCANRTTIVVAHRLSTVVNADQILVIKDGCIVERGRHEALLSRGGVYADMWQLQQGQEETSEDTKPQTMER
# PHOSPHO1 inh = inhibitors of human PHOSPHO1 phosphatase; Q8TCT1; recombinant PHOSPHO1, absorbance phosphatase assay; inhibition, % at 13.3 µM; actives 1.1% (n = 290,000); AID 1565; in the data active means inhibition above about 60%
# eIF4H inh = inhibitors of RNA binding by human eIF4H; AID 2012; actives 0.94% (n = 290,000); eIF4H fluorescence polarization binding assay; inhibition, % at 35 µM; Q15056;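 further: calls also rest on retests at 20 µM and on dose response follow-up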
# PABP FP inh = PABP-poly(A) binding inhibition. PABP-poly(A) RNA binding, fluorescence polarization. AID 2014. calls only at 35 µM. P11940. actives 1% (n = 290,000);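 further: calls also rest on retests at 20 µM and on dose response follow-up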
# JMH597 growth rt = retest Vibrio harveyi JMH597 growth inhibition; shares compounds with AI-2 QS modul; OD600 absorbance, 9 h; lacks LuxN and CqsS sensors; growth inhibition, % at 7.5 µM; actives 1% (n = 750);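 active means every replicate shows growth inhibition above 50%; inconclusive means at least half, but not all, replicates pass that cutoff; inactive means fewer than half of replicates pass it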
# BB721 lum counter = retest counter-screen: lowers luminescence of constitutive-QS Vibrio harveyi BB721. actives 95% (n = 750). inhibition, % at 7.5 µM. AID 2727. 9 h. shares compounds with AI-2 QS modul;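 active means inhibition above about 80% in every replicate, not just on average, limit read from the data; inconclusive means at least half of replicates past the limit, but not all; inactive means fewer than half of replicates past the limit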
# BB721 growth rt = retest: blocks Vibrio harveyi BB721 growth; actives 3% (n = 750); OD600 absorbance, 9 h; shares compounds with AI-2 QS modul; growth inhibition, % at 7.5 µM; AID 2728;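 active means every replicate shows growth inhibition above 50%; inconclusive means at least half but not all replicates above 50% inhibition; inactive means under half of replicates above 50% inhibition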
# JMH597 AI-2 mod = Vibrio harveyi AI-2 signaling luminescence modulation – JMH597 strain, confirmation; Vibrio harveyi JMH597 AI-2 quorum sensing luminescence, 9 h; luxN and CqsS knockout, AI-2 only; shares compounds with AI-2 QS modul; inhibition, % at 7.5 µM; actives 97% (n = 750);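 active means every replicate shows more than 75% inhibition of signal versus neutral control wells; inconclusive means half to three quarters of replicates exceed 75% inhibition; inactive means fewer than half of replicates exceed 75% inhibition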
# * hit, by the source's call; i = inactive; ? = inconclusive; · = no result shown. This is a sample that favours compounds with a hit; in the whole collection about 2.6% have one here. Unless noted, how the calls were made is not given here.
SMILES,AI-2 QS modul,MLLE-PAM2 inh,ABCB6 inh 2,PHOSPHO1 inh,eIF4H inh,PABP FP inh,JMH597 growth rt,BB721 lum counter,BB721 growth rt,JMH597 AI-2 mod
CC1(C(=O)NS(=O)(=O)c2cccc(F)c2)CCN1C(=O)CCC1CCCC1 (centres undefined),·,4,83,·,·,·,·,·,·,·
CC(=O)Nc1ccc(S(=O)(=O)Nc2ccc3c(c2)OCCO3)cc1Cl,-97*,-14,95,13,-1,i,5,99*,-35,100*
CC(=O)Oc1ccc(Cn2c(C)c(C(=O)NCc3ccc4c(c3)OCCO4)sc2=O)cc1,·,-5,100,·,·,·,·,·,·,·
Cc1cccc(NC(=O)CN2C(=O)NC(Cc3ccccc3)C2=O)c1 (centres undefined),?,-19,101,29,2,i,-15,85*,-22,89*
N#Cc1cccc(NC(=O)CN2C(=O)NC(Cc3ccccc3)C2=O)c1 (centres undefined),-84*,-4,96,-1,1,i,0,89*,4,93*
CC(C)C[C@H]1CNC(=O)C(=O)N1C[C@@H]1CCCN1C[C@H](Cc1ccccc1)N1C[C@H](Cc2ccccc2)N(CC2CCCCC2)C(=O)C1=O,·,·,105,·,·,·,·,·,·,·
O=C(O)CCN1C(=O)C2CCCCC2C1=O (centres undefined),32,-1,101,-7,-4,i,·,·,·,·
COc1cccc(S(=O)(=O)N(C)C[C@H]2OCc3cnnn3CCCC(=O)N([C@@H](C)CO)C[C@@H]2C)c1,·,-9,101,·,·,·,·,·,·,·
O=C(Nc1ccc2c(c1)OCO2)OCc1ccccc1,-93*,-4,97,-56,-3,i,-4,98*,18,98*
COCCNC(=O)c1ccc(N2CC3CC(C2)c2cccc(=O)n2C3)c(NC(=O)c2ccccc2Cl)c1 (centres undefined),·,2,100,·,·,·,·,·,·,·
COc1ccc2c(c1)CO[C@]21O[C@H](CCO)C[C@H](O)[C@H]1O,·,-2,95,·,·,·,·,·,·,·
O=C(c1ccc(Cn2cc(Br)cn2)o1)N1N=C(C(F)F)CC1(O)C(F)F (centres undefined),28,3,99,-2,-9,i,·,·,·,·
Cc1ccc(CNC(=O)Nc2cccs2)cc1,-82*,13,105,9,10,i,15,95*,25,95*
C[C@@H]1CN([C@H](C)CO)C(=O)CCCn2nncc2CO[C@H]1CN(C)Cc1ccc2c(c1)OCCO2,·,4,102,·,·,·,·,·,·,·
Clc1ccc(OCc2cc(-c3ccccc3)no2)cc1Cl,?,18,97,11,2,i,-16,97*,-25,98*
Cc1ccc(-c2cc(NC(=O)c3ccccc3[N+](=O)[O-])n[nH]2)cc1,-95*,-5,100,30,-10,i,-3,97*,-24,98*
CCSc1nsc(NC(=O)Nc2ccc(F)cc2F)n1,?,-3,97,39,-12,i,82*,94*,?,99*
c1ccc(-c2noc(CSc3nc4ccccc4o3)n2)cc1,?,9,97,21,7,i,-3,87*,-34,94*
COc1ccc(CC(=O)O/N=C(\N)c2ccc(C)cc2)cc1,-89*,3,102,32,-7,i,-35,96*,-56,97*
Cc1ccc(OCC(=O)Nc2ccc(S(=O)(=O)N3CCCC3)cc2)cc1,?,-13,95,10,2,i,46,92*,29,99*
CCN1CCN(C(C(=O)NC2CCCCC2)c2cc3ccccc3o2)CC1 (centres undefined),·,-13,98,·,·,·,·,·,·,·
O=C(Nc1cnn(Cc2ccc(F)cc2)c1)c1cnccn1,-95*,-5,101,-14,-3,i,5,98*,2,98*
CCCS(=O)(=O)NC(=O)C1(C)CCCN(C(=O)c2cccc(C)c2C)C1 (centres undefined),·,-14,89,·,·,·,·,·,·,·
CCCc1ccc(-c2cc(C(=O)N/N=C/c3ccc([N+](=O)[O-])o3)c3ccccc3n2)cc1,53,8,98,2,46,i,·,·,·,·
O=C(/C=C/c1cccs1)NCc1ccccc1,-90*,2,100,5,-2,i,9,97*,5,97*
SMILES,AI-2 QS modul,MLLE-PAM2 inh,ABCB6 inh 2,PHOSPHO1 inh,eIF4H inh,PABP FP inh,JMH597 growth rt,BB721 lum counter,BB721 growth rt,JMH597 AI-2 mod
COc1ccc(C/C(N)=N/OC(=O)c2cccs2)cc1,-84*,-6,99,-4,-2,i,39,97*,22,98*
O=C(Oc1ccccc1)c1ccc(-n2cnnn2)cc1,14,-11,90,15,12,i,·,·,·,·
O=c1[nH]c(=O)n(Cc2ccc(Oc3ccccc3)cc2)cc1Br,-86*,-8,98,37,2,i,31,93*,20,95*
COc1ccc(Nc2cc(C(=O)NCCCOC(C)C)c3ccccc3n2)c(OC)c1,26,1,97,38,-5,i,·,·,·,·
CC(C)CC(=O)/C=C/n1c(=S)oc2ccccc21,-86*,-10,84,1,-15,i,29,93*,31,93*
CC(=O)c1cccc(NC(=O)Cn2cc3c(n2)CCCC3)c1,-89*,-12,103,11,1,i,15,97*,7,98*
O=C1NN(c2ccccc2)C(=O)/C1=C\c1cccc(OC(=O)c2cccs2)c1,4,13,96,10,9,i,·,·,·,·
CC(=O)N1Cc2cc(C(=O)NCC(F)(F)F)nc(-c3cccc(-c4cccnc4)c3)c2[C@@H]1CCO,·,·,101,·,·,·,·,·,·,·
COc1ccc(CNC(=O)c2cc(-c3cc(C)ccc3O)n[nH]2)cc1,-79*,8,93,12,-9,i,-33,?,-13,84*
Cc1ccc(OCC(=O)c2cc(C)n(-c3ccccc3)c2C)c([N+](=O)[O-])n1,-4,6,95,-1,46,i,·,·,·,·
Cc1ccc(OCCC(=O)OCC(=O)Nc2ccc(F)cc2)cc1,12,-4,95,·,·,·,·,·,·,·
COc1ccc(CNC(=S)Nc2cccc(Cl)c2)cc1,-84*,-16,93,·,·,·,0,95*,7,95*
O=C(/C=C/c1cccc(F)c1)NCc1ccc2c(c1)OCO2,-88*,3,96,10,10,i,-6,96*,-10,97*
Cc1cc(C)nc(SCc2cn3c(C)cccc3n2)n1,16,6,91,28,-7,i,·,·,·,·
COc1ccc(CNC(=O)CC[C@H]2O[C@@H](n3cc(C)c(=O)[nH]c3=O)C[C@@H]2O)cc1,·,-9,97,·,·,·,·,·,·,·
CCOC(=O)[C@]12CCCC=C1N(Cc1ccco1)C(=O)[C@H](CC(=O)NCC13CC4CC(CC(C4)C1)C3)C2,·,·,96,·,·,·,·,·,·,·

# Source: PubChem BioAssay
